Experimental data published in PubChem BioAssay (NCATS).
Inconclusive results are not listed. The source made the active and inactive calls. Unless noted, calls come from the whole dose curve; as a rule, active = well fitted curve in the direction sought with a large enough effect; inconclusive = small, poorly fitted or top-dose-only effect, or another doubt; inactive = no such curve, though single readings can be large; an effect the other way counts as inactive or inconclusive.

Legend:
CP237 = assay: qHTS profiling for inhibitors of Plasmodium falciparum proliferation (AID 504749); note: nearly all actives have a fitted effect of over 60% in size; note: potency is the fitted concentration of half-maximal effect; details: P. falciparum in erythrocytes, SYBR Green DNA, 72 h; series mostly up to 28.7 µM
How it was run: (§1)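 In a 72 h erythrocytic culture (37 C, humidified, 5% CO2) at 2.5% hematocrit and 0.3% starting parasitemia, compounds were tested; SYBR Green I in detergent lysis buffer stained parasite DNA overnight.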

CP260 = assay: as above; details: P. falciparum in erythrocytes, SYBR Green DNA, 72 h; series mostly up to 28.7 µM
How it was run: as §1

CP325 = assay: as above; details: P. falciparum in erythrocytes, SYBR Green DNA, 72 h; series mostly up to 28.7 µM
How it was run: as §1

FAB9 = assay: as above; details: P. falciparum in erythrocytes, SYBR Green DNA, 72 h; series mostly up to 28.7 µM
How it was run: as §1

GB4 = assay: as above; details: P. falciparum in erythrocytes, SYBR Green DNA, 72 h; series mostly up to 28.7 µM
How it was run: as §1

ICS = assay: as above; details: P. falciparum in erythrocytes, SYBR Green DNA, 72 h; series mostly up to 28.7 µM
How it was run: as §1

PC15 = assay: as above; details: P. falciparum in erythrocytes, SYBR Green DNA, 72 h; series mostly up to 28.7 µM
How it was run: as §1

TAB113 = assay: as above; details: P. falciparum in erythrocytes, SYBR Green DNA, 72 h; series mostly up to 28.7 µM
How it was run: as §1

[1] = molecular target: Bile acid receptor (Homo sapiens) (UniProt Q96RI1); assay: qHTS assay for small molecule agonists of farnesoid X receptor signaling (AID 588527; calls by dose curve;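 note: 0% = vehicle basal and 100% = reference agonist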); details: HEK293T FXR-UAS-bla, beta-lactamase ratio, 16 h; active compounds read high
Bile acid receptor (Homo sapiens), sequence (Q96RI1 whole entry, looked up): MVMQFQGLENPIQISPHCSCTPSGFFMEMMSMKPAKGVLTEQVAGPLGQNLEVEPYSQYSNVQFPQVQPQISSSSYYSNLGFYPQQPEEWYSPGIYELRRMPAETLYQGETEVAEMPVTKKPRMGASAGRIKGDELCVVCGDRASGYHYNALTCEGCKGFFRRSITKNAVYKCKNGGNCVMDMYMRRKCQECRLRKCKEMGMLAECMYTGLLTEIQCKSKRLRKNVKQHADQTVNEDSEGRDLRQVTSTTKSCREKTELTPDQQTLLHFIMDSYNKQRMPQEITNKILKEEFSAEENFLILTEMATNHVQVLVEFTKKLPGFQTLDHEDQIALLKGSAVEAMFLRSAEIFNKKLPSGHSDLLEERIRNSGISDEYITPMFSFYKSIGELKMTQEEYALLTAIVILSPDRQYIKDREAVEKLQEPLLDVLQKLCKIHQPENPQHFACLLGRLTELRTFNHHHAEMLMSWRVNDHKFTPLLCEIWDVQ
How it was run: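 Agonist-mode beta-lactamase reporter in GeneBLAzer FXR-UAS-bla HEK293T cells, titration up to 92 uM, 16 h exposure at 37 C, CCF4 fluorescence. Response scaled to DMSO (0%) and 100 uM chenodeoxycholic acid (100%), then Hill-fitted for EC50 and efficacy.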

[2] = molecular target: Peroxisome proliferator-activated receptor gamma (Homo sapiens) (UniProt P37231); assay: qHTS assay for small molecule antagonists of peroxisome proliferator-activated receptor gamma signaling (AID 588537; active = well fitted inhibition curve with a large enough effect in the signal ratio, with a control signal flat, not every such curve was filed as active; the % refers to the signal ratio;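 note: reporter cells co-stimulated with 50 nM rosiglitazone agonist during compound treatment; % of control where 0% means no effect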); details: HEK293 PPARg-UAS-bla, beta-lactamase ratio, antagonist mode; series mostly up to 76.8 µM
Peroxisome proliferator-activated receptor gamma (Homo sapiens), sequence (P37231 whole entry, looked up): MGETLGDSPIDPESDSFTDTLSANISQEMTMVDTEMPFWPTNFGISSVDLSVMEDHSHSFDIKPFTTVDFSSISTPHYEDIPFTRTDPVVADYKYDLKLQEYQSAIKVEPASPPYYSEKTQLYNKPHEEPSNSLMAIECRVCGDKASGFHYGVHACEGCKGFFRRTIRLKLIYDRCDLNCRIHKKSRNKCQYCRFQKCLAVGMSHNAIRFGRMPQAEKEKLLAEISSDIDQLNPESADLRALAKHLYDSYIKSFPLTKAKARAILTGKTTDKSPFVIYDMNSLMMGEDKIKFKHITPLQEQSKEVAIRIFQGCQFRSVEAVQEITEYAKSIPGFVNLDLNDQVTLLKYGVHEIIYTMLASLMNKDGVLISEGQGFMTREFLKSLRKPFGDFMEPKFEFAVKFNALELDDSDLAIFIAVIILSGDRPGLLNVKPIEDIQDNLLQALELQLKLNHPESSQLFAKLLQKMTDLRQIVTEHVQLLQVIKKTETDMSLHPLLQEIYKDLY
How it was run: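 Cell-based beta-lactamase assay; GW9662 served as the antagonist control. Stimulation used rosiglitazone, final 50 nM, 16 h, 37 C.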

C2A = assay: qHTS profiling for inhibitors of Plasmodium falciparum proliferation (AID 504749); note: nearly all actives have a fitted effect of over 60% in size; note: potency is the fitted concentration of half-maximal effect; details: P. falciparum in erythrocytes, SYBR Green DNA, 72 h; series mostly up to 28.7 µM
How it was run: as §1

CP201 = assay: as above; details: P. falciparum in erythrocytes, SYBR Green DNA, 72 h; series mostly up to 28.7 µM
How it was run: as §1

CP266 = assay: as above; details: P. falciparum in erythrocytes, SYBR Green DNA, 72 h; series mostly up to 12.8 µM
How it was run: as §1

CP268 = assay: as above; details: P. falciparum in erythrocytes, SYBR Green DNA, 72 h; series mostly up to 28.7 µM
How it was run: as §1

CP297 = assay: as above; details: P. falciparum in erythrocytes, SYBR Green DNA, 72 h; series mostly up to 28.7 µM
How it was run: as §1

CP315 = assay: as above; details: P. falciparum in erythrocytes, SYBR Green DNA, 72 h; series mostly up to 28.7 µM
How it was run: as §1

CP329 = assay: as above; details: P. falciparum in erythrocytes, SYBR Green DNA, 72 h; series mostly up to 28.7 µM
How it was run: as §1

JCK = assay: as above; details: P. falciparum in erythrocytes, SYBR Green DNA, 72 h; series mostly up to 28.7 µM
How it was run: as §1

SC27B = assay: as above; details: P. falciparum in erythrocytes, SYBR Green DNA, 72 h; series mostly up to 28.7 µM
How it was run: as §1

[3] = qHTS assay for environmental chemicals that activate the Aryl hydrocarbon Receptor (AhR) signaling pathway (AID 651777); details: 1A2-DRE human hepatoma cells, luciferase, 24 h; activation: active compounds read high; note: % of control where 0% means no effect; nearly all actives have a fitted effect of over 15% in size
How it was run: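 Induction of CYP1A2 transcription through AhR is detected by luciferase in 1A2-DRE hepatoma cells. Compounds or DMSO act for 24 hr at 37 C before a 30 min One-Glo step at room temperature.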

C=CC1CN2CCC1CC2C(OC(=O)OCC)c1ccnc2ccc(OC)cc12 (centres undefined)
active: Potency (CP237) 7.08 µM | Potency (CP260) 10 µM | Potency (CP325) 13.5 µM | Potency (FAB9) 10 µM | Potency (GB4) 4.78 µM | Potency (ICS) 3.98 µM | Potency (PC15) 3.98 µM | Potency (TAB113) 8.91 µM

COc1nc(NC(C)C)nc(NC(C)C)n1
inactive: activation [1] 0.515% | Potency [2]

COc1cc2c(cc1OC)[C@@]13CCN4CC5=CCOC6CC(=O)N2C1[C@H]6[C@@H]5C[C@@H]43 (some centres undefined)
inactive: Potency (C2A) | Potency (CP201) | Potency (CP237) | Potency (CP260) | Potency (CP266) | Potency (CP268) | Potency (CP297) | Potency (CP315) | Potency (CP325) | Potency (CP329) | Potency (FAB9) | Potency (GB4) | Potency (ICS) | Potency (JCK) | Potency (PC15) | Potency (SC27B) | Potency (TAB113)

CNC(C)[C@@H](O)c1ccccc1 (some centres undefined)
inactive: Potency (C2A) | Potency (CP201) | Potency (CP237) | Potency (CP260) | Potency (CP266) | Potency (CP268) | Potency (CP315) | Potency (CP325) | Potency (CP329) | Potency (FAB9) | Potency (GB4) | Potency (ICS) | Potency (JCK) | Potency (PC15) | Potency (SC27B) | Potency (TAB113)

CNc1ccc(C(=O)CC(O)CCC(C)C2OC(=O)CC(O)CC(=O)CC(O)CC(O)CC(O)CC(O)CC3(O)CC(O)C(C(=O)OC)C(CC(O[C@@H]4OC(C)C(O)C(N)C4O)/C=C/C=C/C=C/C=C/C=C/C=C/C=C/C2C)O3)cc1 (some centres undefined)
inactive: Potency (C2A) | Potency (CP201) | Potency (CP237) | Potency (CP266) | Potency (CP268) | Potency (CP297) | Potency (CP315) | Potency (CP325) | Potency (CP329) | Potency (FAB9) | Potency (GB4) | Potency (JCK) | Potency (PC15) | Potency (SC27B)

O=C(O)COc1cc(Cl)c(Cl)cc1Cl
inactive: activation [1] -6.14% | Potency [2] | activation [3] 0.686%

CNC(=O)Oc1cccc2c1OC(C)(C)O2
inactive: activation [1] -0.605% | Potency [2] | activation [3] 1.33%

CCC(C)C1O[C@]2(C=CC1C)CC1CC(C/C=C(\C)[C@H](OC3CC(OC)C(O[C@H]4CC(OC)[C@@H](O)C(C)O4)C(C)O3)[C@@H](C)/C=C/C=C3\COC4C(O)C(C)=C[C@H](C(=O)O1)[C@@]34O)O2 (some centres undefined)
active: Potency (C2A) 12.6 µM | Potency (CP201) 16.9 µM | Potency (CP297) 13.5 µM | Potency (CP329) 9.53 µM | Potency (GB4) 13.5 µM | Potency (ICS) 7.08 µM | Potency (SC27B) 11.2 µM

COP(N)(=O)SC (centres undefined)
inactive: activation [1] 2.48%

CC([C@H](O)c1ccccc1)N(C)C (some centres undefined)
inactive: Potency (C2A) | Potency (CP201) | Potency (CP260) | Potency (CP266) | Potency (CP268) | Potency (CP297) | Potency (CP315) | Potency (CP325) | Potency (CP329) | Potency (FAB9) | Potency (JCK) | Potency (PC15) | Potency (SC27B) | Potency (TAB113)

CCS(=O)CCSP(=O)(OC)OC (centres undefined)
inactive: activation [3] -0.491%

CCCCSP(=O)(SCCCC)SCCCC
inactive: Potency [2] | activation [3] -2.91%

O=C1C=C2C=CC3C[C@@]2(O1)C1CCCCN31 (some centres undefined)
active: Potency (C2A) 12.6 µM | Potency (CP237) 5.01 µM | Potency (CP260) 6.31 µM | Potency (CP266) 10.7 µM | Potency (CP297) 12 µM | Potency (CP315) 16.9 µM | Potency (ICS) 7.94 µM | Potency (TAB113) 14.1 µM

CCC(=O)Nc1ccc(Cl)c(Cl)c1
inactive: activation [3] 4.76%

CC(C)Nc1nc(Cl)nc(NC(C)C)n1
inactive: Potency [2] | activation [3] 0.683%
